Only some compounds are listed: those with a hit (about 9.5% of all), similar ones and a draw of the others.
Tau fluor cs = Counterscreen qHTS for Inhibitors of Tau Fibril Formation, Fluorescence Polarization. tau K18 P301L Alexa594 fluorescence, heparin fibrillization. Potency, µM (doses to about 57.7 µM). 280,000 tested, 0.93% active; further: nearly all actives have a fitted effect of over 55% in size
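Human tau K18 P301L (15 uM unlabeled, 0.24 uM Alexa 594-labeled) in 100 mM sodium acetate pH 7 with 20 uM heparin, 6 hr at 37 C. ThT 30 uM added, 1 hr ambient; Alexa 594 FP and total fluorescence read at 555/632 nm.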
ALDH1A1 block = qHTS Assay for Inhibitors of Aldehyde Dehydrogenase 1 (ALDH1A1); Purified ALDH1A1, NADH fluorescence, propionaldehyde substrate; 220,000 tested, 7.3% active; Potency, µM (series often up to 75.3 µM), most hits filed as inhibitors; Aldehyde dehydrogenase 1A1 (Homo sapiens), P00352; AID 1030, 2008; active means well fitted inhibition curve with a large enough effect, not every such curve was filed as active; inconclusive means small, poorly fitted or top-dose-only effect, or another doubt; inactive means no such curve, though single readings can be large or run the other way
HPGD inh = qHTS Assay for Inhibitors of HPGD (15-Hydroxyprostaglandin Dehydrogenase); AID 894, 2007; purified HPGD, NADH fluorescence kinetic, PGE2 substrate; 150,000 tested, 4.3% active; Potency, µM, usual class: inhibitors; 15-hydroxyprostaglandin dehydrogenase [NAD(+)] (Homo sapiens), P15428; active means well fitted inhibition curve with a large enough effect, not every such curve was filed as active; inconclusive means small, poorly fitted or top-dose-only effect, or another doubt; inactive means no such curve, though single readings can be large or run the other way
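NADH formation kinetics: reaction with 30 uM PGE2 and 1 mM NAD+ (final), 20 nM enzyme, Tris-HCl pH 8 with Tween 20, after 15 min compound preincubation at room temperature. Fluorescence change, last versus first of five reads.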
Tau FP inhib = qHTS for Inhibitors of Tau Fibril Formation, Fluorescence Polarization; 280,000 tested, 0.39% active; K18 P301L tau heparin fibrillization, Alexa594 FP, 6 h; Potency, µM (series often up to 57.7 µM), most hits filed as inhibitors; Microtubule-associated protein tau (Homo sapiens), P10636; further: nearly all actives have a fitted effect of over 55% in size
Target sequence (P10636 561-689 P618L limits assumed): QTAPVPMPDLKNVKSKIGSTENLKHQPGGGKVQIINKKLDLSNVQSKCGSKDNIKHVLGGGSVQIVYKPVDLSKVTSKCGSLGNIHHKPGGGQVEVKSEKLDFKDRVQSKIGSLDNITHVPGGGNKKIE
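Recombinant K18 P301L […], labeled with Alexa 594 at 0.24 uM over 15 uM unlabeled; heparin inducer 20 uM final; 37 C, 6 hr; FP endpoint.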
Tau ThT inhib = qHTS for Inhibitors of Tau Fibril Formation, Thioflavin T Binding; Microtubule-associated protein tau (Homo sapiens), P10636; recombinant tau K18 P301L (four-repeat tau fragment), heparin-induced fibrillization, ThT fluorescence; Potency, µM (doses to about 57.4 µM), actives largely listed as inhibitors; 270,000 tested, 2.1% active; further: nearly all actives have a fitted effect of over 55% in size
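Recombinant human tau K18 fragment […] carrying P301L, 15 uM unlabeled plus 0.24 uM Alexa 594-labeled, was fibrillized with 20 uM heparin in 100 mM sodium acetate pH 7 for 6 hr at 37 C; 30 uM ThT fluorescence read after 1 hr.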
NPSR antagonist = qHTS Assay for Antagonists of the Neuropeptide S Receptor: cAMP Signal Transduction | Q6W5P4 | CHO-NPSR cells, cAMP TR-FRET, antagonist mode | Potency, µM (doses to about 38.3 µM), usual class: inhibitors | 220,000 tested, 1% active; further: nearly all actives have a fitted effect of over 50% in size
Target sequence (Q6W5P4 whole entry, looked up): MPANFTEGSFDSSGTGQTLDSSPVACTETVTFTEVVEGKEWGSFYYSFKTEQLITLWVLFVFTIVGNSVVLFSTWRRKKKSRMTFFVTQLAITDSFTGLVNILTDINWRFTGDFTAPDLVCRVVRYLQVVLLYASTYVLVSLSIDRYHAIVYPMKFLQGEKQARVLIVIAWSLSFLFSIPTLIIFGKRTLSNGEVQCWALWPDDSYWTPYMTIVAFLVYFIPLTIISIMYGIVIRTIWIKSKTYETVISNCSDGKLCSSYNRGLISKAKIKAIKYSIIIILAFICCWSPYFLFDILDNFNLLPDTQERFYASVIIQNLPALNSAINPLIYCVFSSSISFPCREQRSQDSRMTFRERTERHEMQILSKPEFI
A number is an active result; i = inactive; ? = inconclusive; nt = not tested or not shown; [ ] = another dose, or the depositor's remark. Unless noted, the call rests on the fitted dose curve; in most records, active means well fitted curve in the direction sought with a large enough effect; inconclusive means small, poorly fitted or top-dose-only effect, or another doubt; inactive means no such curve, though single readings can be large; an effect the other way counts as inactive or inconclusive.

SMILES	Tau fluor cs	ALDH1A1 block	HPGD inh	Tau FP inhib	Tau ThT inhib	NPSR antagonist
Cc1ccc(OCC(=O)NCc2ccco2)cc1C	i	?	20µM	i	?	?
CCOC(=O)c1c(C)c(-c2ccccc2)n(CC(=O)Nc2cc(OC)cc(OC)c2)c1C	?	nt	nt	i	i	nt
COc1ccc(Cl)cc1Nc1ncnc2c1nc1n2CCCC1	i	nt	nt	i	i	nt
COc1ccc(S(=O)(=O)Nc2ccc(Oc3ncccn3)c(Cl)c2)cc1	i	i	14µM	i	i	i
COc1ccc(-c2noc(CCC(=O)Nc3cc(OC)ccc3OC)n2)cc1	?	7.08µM	i	i	?	i
O=S(=O)(NNc1ccc(Cl)nn1)c1ccc(F)cc1	i	28µM	3.5µM	?	?	i
O=C(NCC1CCCO1)c1ccc(N2CCCCC2)nc1 (centres undefined)	i	?	14µM	i	i	i
COc1ccc(Oc2ccc(N/C=C/C(=O)C(C)(C)C)cc2)cc1	i	?	nt	i	i	i
COC(=O)c1ccc2c(=O)n(CCO)c(=S)[nH]c2c1	i	i	i	i	i	i
Brc1ccc(C2Nc3cccc4cccc(c34)N2)o1	?	4.5µM	?	?	?	i
O=C(c1cc2nc(-c3cccs3)cc(C(F)(F)F)n2n1)N1CCCc2ccccc21	i	i	14µM	i	i	?
CCCN1C(=O)S/C(=C\c2ccc(N3CCOCC3)o2)C1=O	i	0.224µM	nt	i	17.8µM	i
COc1ccc(C2NC(=O)c3c(sc4c3CCN(C)C4)N2)cc1O (centres undefined)	i	nt	nt	i	5.6µM	nt
CCN(c1ccccc1)S(=O)(=O)c1cc(C(=O)Nc2ccc(Br)cc2)ccc1F	?	28.2µM	?	?	?	i
COc1cccc(CN2CCCC(C(=O)c3ccc4c(c3)OCO4)C2)c1O (centres undefined)	i	i	nt	i	i	i
COc1ccc(C2c3c(ncn(CCN4CCOCC4)c3=N)Oc3ccc4ccccc4c32)cc1OC (centres undefined)	i	i	i	i	i	1µM
Cc1ccc(C(=O)CNc2ccc(Br)cc2)cc1	i	17.8µM	i	i	?	i
CCCCC(O)(CCCC)C(=O)NN(C(=O)OCC)c1ccccc1	i	i	i	i	i	i
CCOc1ccc(C(=O)CC(Sc2ccc(C)cc2)C(=O)O)cc1 (centres undefined)	i	1.58µM	nt	?	?	i
CCCNC(=O)CS(=O)Cc1nc(-c2ccccc2C)oc1C (centres undefined)	i	i	i	i	i	i
O=C(NCc1ccco1)c1cccc(NS(=O)(=O)c2ccccc2F)c1	i	3.55µM	i	i	i	i
COc1ccc(N(C(=O)c2ccc(Cl)cc2)S(=O)(=O)c2ccc(C)cc2)cc1	i	nt	nt	i	i	nt
O=C(NCc1cccnc1)/C(=C\c1ccc(-c2cccc(Cl)c2)o1)S(=O)(=O)c1ccccc1	i	?	i	i	?	?
O=C1C(Cl)=C(NCC2CCCO2)C(=O)N1c1ccccc1 (centres undefined)	i	i	nt	i	i	i
c1ccc(-n2nnc3cnccc32)cc1	i	1.3µM	i	i	i	i
SMILES	Tau fluor cs	ALDH1A1 block	HPGD inh	Tau FP inhib	Tau ThT inhib	NPSR antagonist
C=CCN1C(c2ccccc2)=CS/C1=C(/C#N)c1nnc(N2CCOCC2)n1-c1ccccc1	i	5.6µM	i	i	i	i
O=C(Cc1ccccc1Cl)Nc1cccnc1	i	i	nt	i	i	i
COC(=O)CN1C(=O)C(O)(CC(=O)c2ccc(C)o2)c2ccccc21 (centres undefined)	i	7.9µM	i	i	i	i
COc1cc(OC)cc(C(=O)N[C@H](C(=O)OCC(=O)c2ccc3c(c2)NC(=O)CO3)C(C)C)c1	i	22µM	i	i	i	i
CCN(CC(=O)NC(c1ccccc1)c1ccccc1)Cc1nc2ccccc2c(=O)[nH]1	i	17.8µM	i	i	i	?
COc1cc(/C=C2/C(=O)CNC2=O)ccc1O	i	12.6µM	nt	i	i	i
COc1ccc(CN(C(=O)c2ccco2)c2ccc(C)cc2)cc1OC	i	7.9µM	i	i	i	i[7.67 µM]
O=C(NC(C(=O)c1ccccc1)N1CCCCCC1)c1ccco1 (centres undefined)	i	14.1µM	i	i	?	i
Cc1[nH]c2ccccc2c1/C=N/NC(=O)CNC(=O)c1cccs1	?	i	nt	i	?	i
CC(=O)Nc1ccc(C(=O)n2nc(C)cc2C)cc1	i	i	i	i	i	i
O=C(NCc1cccc(Br)c1)C1CCN(C(=O)c2sccc2-n2cccc2)CC1	i	nt	nt	i	i	nt
O=C(CCc1nc(-c2ccccc2)no1)NCC1CCCO1 (centres undefined)	i	?	25µM	i	?	i
Cc1cc(C)c(NC(=O)CN2C(=O)c3cccnc3Oc3ccc(C)cc32)c(C)c1	i	nt	nt	i	?	nt
Nc1nc(SCC(=O)NCc2ccccc2)[nH]c(=O)c1NC(=O)c1ccccc1F	i	i	i	i	i	i
COc1ccccc1-n1cc(C(=O)N2CCCC(CO)(Cc3ccccc3C)C2)cn1 (centres undefined)	i	i	nt	i	i	i
Cc1cc(C)cc(NC(=O)CCn2cnc3ccccc3c2=O)c1	i	nt	nt	i	i	nt
COc1ccc(NC(=S)NC(=O)/C=C/c2ccco2)cc1	i	7.1µM	nt	i	?	i
Cc1ccc(NC(=O)CN2C(=O)CNC2=O)cc1	i	nt	nt	i	nt	i
COc1cccc(NS(=O)(=O)c2ccc3[nH]cc(C(=O)NCCc4ccc(C)cc4)c(=O)c3c2)c1	?	nt	nt	?	i	nt
O=C(NCCNC(=O)c1cc(OCC(F)(F)F)ccc1OCC(F)(F)F)Nc1ccc(OC(F)(F)F)cc1	i	i	i	3.55µM	i	i
O=[N+]([O-])c1ccc(Cl)c(/C=N/n2c(-c3cccnc3)n[nH]c2=S)c1	i	7.9µM	8.9µM	i	i	i
CC(=O)Nc1ccc(N/C=C/C(=O)c2ccco2)cc1	i	4.5µM	25µM	i	10µM	i
O=C(CN1C(=O)COc2ccc(Cl)cc21)Nc1cccc(C(=O)O)c1	i	nt	nt	i	i	nt
